Most compounds without a hit are left out; they make up all but 32% or so of the library.
CYP2C19 inhib: blocks human cytochrome P450 2C19; inhibition, % at 5 µM; AID 778; P33261; CYP2C19 Supersomes, luciferin-H EGE luminescence, 30 min; hit rate 21% among 96,000;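 active = CYP2C19 inhibition above a set limit at 5 µM in the primary screen, cut at about 50% in these data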;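 note: plate controls were negative control wells for no effect and 2.5 mM tranylcypromine positive control for full effect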
Target sequence (P33261 whole entry, looked up): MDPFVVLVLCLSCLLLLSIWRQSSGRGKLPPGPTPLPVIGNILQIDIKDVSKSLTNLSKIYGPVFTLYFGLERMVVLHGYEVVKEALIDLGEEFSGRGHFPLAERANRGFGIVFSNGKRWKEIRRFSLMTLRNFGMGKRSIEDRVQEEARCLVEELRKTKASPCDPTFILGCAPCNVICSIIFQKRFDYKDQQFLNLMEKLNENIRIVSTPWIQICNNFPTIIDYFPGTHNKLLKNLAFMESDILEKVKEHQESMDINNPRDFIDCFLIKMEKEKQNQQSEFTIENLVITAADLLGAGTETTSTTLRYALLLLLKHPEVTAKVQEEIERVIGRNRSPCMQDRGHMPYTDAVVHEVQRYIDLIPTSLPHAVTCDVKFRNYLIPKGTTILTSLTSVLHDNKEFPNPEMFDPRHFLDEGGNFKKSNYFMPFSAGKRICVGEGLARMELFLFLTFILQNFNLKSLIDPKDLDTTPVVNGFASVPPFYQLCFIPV
PostGolgi yeast: growth inhibition of a yeast mutant, post-Golgi transport screen; post-Golgi transport phenotypic cell assay; inhibition, % at 10 µM; hit rate 0.9% among 98,000;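 note: yeast cells grown in 1536-well plates; yeast grown about 18 h at 30C before absorbance read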
CYP2C19 activ: cytochrome P450 2C19 (human) activation. AID 1025. 96,000 tested, under 10 active. P33261. activation factor at 5 µM. recombinant CYP2C19, luciferin-H EGE luminescence; stronger effect = higher value; 0 = fully inhibited enzyme, 1 = untreated enzyme;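 active = activation factor of at least 2 at 5 µM in the primary screen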;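 note: 0 = wells with 2.5 mM tranylcypromine and 1 = vehicle-only wells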
CYP2C9 inhib: human CYP2C9 inhibition | hit rate 20% among 96,000 | CYP2C9 Supersomes, luciferin-H conversion, luminescence | inhibition, % at 5 µM | AID 777 | P11712;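 active = blocking of liver enzyme CYP2C9 beyond about 50% at 5 µM, limit read from the data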
PostGolgi ctrl: inhibits growth of the yeast control strain. efflux-deficient yeast background strain, growth absorbance A615, 16 h. inhibition, % at 10 µM. hit rate 5% among 98,000. AID 738
CYP2C9 activ: increases human cytochrome P450 2C9 activity; P11712; recombinant CYP2C9, luciferin-H conversion, luminescence; stronger effect = higher value; factor 1 = untreated enzyme, 0 = blocked; activation factor at 5 µM; hit rate 1.4% among 96,000; AID 1024;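 active = activation factor of 2 or more for CYP2C9 at a 5 µM dose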;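 note: 0 = sulfaphenazole-blocked wells and 1 = vehicle-only wells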
* = called active by the depositor; / = no result given. Cut-off read from the data, not from the text of the source, unless noted: active = inhibition above about 30%; inactive = the rest.

SMILES	CYP2C19 inhib	PostGolgi yeast	CYP2C19 activ	CYP2C9 inhib	PostGolgi ctrl	CYP2C9 activ
CO/N=C/c1ccc(Oc2ccc(C)cc2)nc1	31.9	3.4	0.7	-26.1	1.3	1.3
O=c1c2cnn(-c3ccccc3)c2ncn1Cc1cccc(Cl)c1	-10.3	2.1	1.1	2.5	0.1	1
COc1ccc(NC(=O)CN2CCN(C3c4ccccc4-c4ccccc43)CC2)cc1	58.7*	-16.0	0.4	94.7*	13.6	0.1
Cc1ccccc1Cn1cnc2c([N+](=O)[O-])c(C)c(C)cc21	46.5	14.5	0.5	39.4	40.2*	0.6
CCC(Oc1ccccc1)C(=O)Nc1ccccn1 (stereo not given)	74.8*	11.9	0.3	44.4	-1.1	0.6
CCC(C)[C@H](NC(=O)NCc1ccccc1Cl)C(=O)O (stereo not given in full)	22.5	-5.2	0.8	29.2	0.1	0.7
CC1CCN(c2ccc(C(=O)O)cc2)CC1	1.8	-6.1	1	2.4	23.2	1
Cc1cc(NS(=O)(=O)Cc2ccccc2)no1	-1.0	-2.0	1	4.6	13.5	1
CCc1cccc2c(C(=O)COC(=O)c3c(C)noc3C)c[nH]c12	11.0	-8.1	0.9	6.7	-2.8	0.9
C[N+]12CCCCC1C(COC(=O)c1ccc3c(c1)OCO3)CCC2 (stereo not given)	7.0	-5.0	0.9	-28.6	0.6	1.3
c1cncc(-c2nnc(SCc3nc4ccccc4[nH]3)o2)c1	70.1*	-1.9	0.3	39.2	-0.8	0.6
Cc1ccc2c(CN3CCC(C)CC3)cc(=O)oc2c1	100.2*	13.0	0	67.3*	2.7	0.3
Cc1ccc(N2C(=O)C(O)(C(F)(F)F)C3=C2CC(C)(C)CC3=O)cc1C (stereo not given)	19.6	0.0	0.8	10.7	-7.3	0.9
CCN1C(=O)/C(=C2\SC(=S)N(CCCOC)C2=O)c2ccccc21	2.9	4.0	1	51.6*	2.7	0.5
Oc1ccc(/C=N/NC2=NCCCCC2)cc1	9.2	-6.5	0.9	1.6	6.7	1
COc1cnn(-c2cc(Oc3ccc(C)cc3)ncn2)c(=O)c1Cl	74.0*	9.6	0.3	6.9	8.8	0.9
CC1CCN(c2nc(-c3ccccc3O)nc3ccccc23)CC1	-3.3	-0.3	1	21.0	6.5	0.8
Cc1ccccc1C(=O)NNC(=O)c1ccc(F)cc1	61.8*	-1.4	0.4	-14.5	-1.2	1.1
COc1ccc(C2N(c3cc(Cl)ccc3OC)C(=O)C3CCCN32)cc1OC (stereo not given)	48.8	-0.5	0.5	-96.2	7.8	2*
CC(Sc1nnc(-c2cccs2)n1-c1ccccc1)C(=O)NCc1ccc2c(c1)OCO2 (stereo not given)	74.7*	16.2	0.3	93.2*	6.1	0.1
COc1ccc(CCn2c(SCC(=O)Nc3cc(C)on3)nc3ccccc3c2=O)cc1OC	63.7*	10.4	0.4	51.0*	8.1	0.5
COC(=O)c1cc2occc2n1Cc1c(F)cccc1Cl	12.5	-3.3	0.9	24.9	11.5	0.8
O=C(NCCCN1CCOCC1)C1CC(=O)N(C2CCCCC2)C1 (stereo not given)	40.3	-2.9	0.6	1.2	1.6	1
CCOC(=O)c1c(C)[nH]c(C(=O)O)c1C	10.9	3.8	0.9	25.7	-1.5	0.7
Cc1cccc(OCC(=O)Nc2ccc(N3CCN(C(=O)c4ccco4)CC3)cc2)c1	65.6*	-2.8	0.3	43.7	12.4	0.6
SMILES	CYP2C19 inhib	PostGolgi yeast	CYP2C19 activ	CYP2C9 inhib	PostGolgi ctrl	CYP2C9 activ
CCC(=O)Nc1ccccc1-c1nnn(CC(=O)N2c3ccccc3CC2C)n1 (stereo not given)	44.7	5.5	0.6	78.5*	11.7	0.2
O=C(O)c1ccccc1C(=O)NNc1ccc(F)cc1	-2.7	-1.6	1	0.0	2.0	1
CC(=O)Nc1ccc(S(=O)(=O)N2CCc3ccccc3C2)cc1	65.0*	4.4	0.3	-58.1	4.3	1.6
COc1ccc(N(CC(=O)Nc2cc(C)ccc2OC)S(=O)(=O)c2c(C)noc2C)cc1	64.5*	3.6	0.4	66.9*	10.9	0.3
COc1ccc2c(C)nc(Nc3nc(C)cc(C)n3)nc2c1	1.1	7.8	1	6.1	5.5	0.9
O=c1[nH]c2ccccc2n1Cc1ccc(Cl)cc1	72.8*	5.9	0.3	23.7	9.0	0.8

Bioassay records from PubChem BioAssay.
